# Bioassay records as filed in PubChem BioAssay.
# tim23-1 inh: growth inhibitors of tim23-1 mutant yeast | 1.3% of 330,000 active | inhibition, % at 20 µM | AID 463212 | S. cerevisiae tim23-1 growth, BacTiter-Glo luminescence, 24 h;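 active = growth inhibition of the mutant yeast at or above 50%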;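 also: temperature-sensitive mutant grown at 25 °C; plate controls were DMSO-treated mutant yeast for no effect and medium wells lacking yeast for full effect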
# TIM10 inh: growth inhibitors of TIM10 yeast strain | S. cerevisiae TIM10 strain growth, BacTiter-Glo luminescence, 24 h | inhibition, % at 10 µM | 1.4% of 330,000 active | AID 463195;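 active = inhibition of 40% or more at the single tested concentration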;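 also: wild-type TIM10 isogenic control strain grown at permissive 25 °C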
# PfHsp90 yeast 2: reduces growth (ATP signal) of yeast expressing P. falciparum Hsp90 | S. cerevisiae expressing PfHsp90, BacTiter-Glo ATP, 48 h; yeast lacking PDR1 and PDR3 efflux regulators | inhibition, % at 9.4 µM | 0.32% of 310,000 active;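 active = every replicate shows inhibition above about 80%, whatever the replicate mean, limit read from the data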;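 also: 0% = DMSO neutral controls and 100% = 20 µM radicicol positive controls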
# tim10-1 inh: inhibits growth of tim10-1 mutant yeast; 2.2% of 330,000 active; AID 463190; S. cerevisiae tim10-1 ts strain growth, BacTiter-Glo, 24 h; inhibition, % at 20 µM;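 active = inhibition of at least 40%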;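 also: mutant grown at 25 °C; 0% = DMSO wells with yeast and 100% = wells holding no yeast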
# V-ATPase pH: alters yeast V-ATPase proton transport; S. cerevisiae, pHLuorin cytosolic pH fluorescence; response, % at 10 µM; 0.37% of 350,000 active; AID 504577; in the data active = response mostly above about 7.3%, no sharp cut-off; inactive = mostly below about 5.4%; also: actives read high
# tim10-1 conf: tim10-1 yeast growth inhibition, confirmed; 56% of 7,400 active; shares compounds with tim10-1 inh; inhibition, % at 20 µM; S. cerevisiae tim10-1 ts strain growth, BacTiter-Glo, 24 h;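 active = inhibition of yeast growth at or above a set limit in either of two repeat tests at 20 µM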;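 also: tim10-1 mutant grown at permissive 25 °C to find synthetic lethal compounds; 0% = DMSO yeast wells and 100% = medium wells without yeast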
# * = called active by the depositor; x = no result given. Compounds with a hit are over-represented: about 3.7% of the library has one in this group of screens.
SMILES,tim23-1 inh,TIM10 inh,PfHsp90 yeast 2,tim10-1 inh,V-ATPase pH,tim10-1 conf
COc1ccc(/C=C(\NC(=O)c2ccccc2)C(=O)N/N=C/c2sccc2C)cc1,-1,19,-1,51*,2,2
Nc1c(C(=O)NC2CCCC2)sc2nc(-c3cccs3)ccc12,22,30,-3,40*,-4,32*
N#C/C(=C/c1ccc(N2CCCCC2)o1)C(=O)Nc1ccc(Cl)cc1,-11,2,8,11,-1,x
CCOC(=O)c1ccc2[nH]c3c(c2c1)CCCC3,28,29,-36,42*,-4,34*
O=C(Cc1coc2ccc3ccccc3c12)N1CCN(c2ncccn2)CC1,31,20,x,43*,0,24
CN1CCN(CCCN2c3ccccc3Sc3ccc(C(F)(F)F)cc32)CC1,17,27,-15,42*,8,26
COCCn1c(-c2ccc(Br)cc2)csc1=Nc1cccnc1,29,-1,x,42*,1,17
O=C(Cc1cccc2ccccc12)N1CCN(c2ncccn2)CC1,10,2,10,27,-1,x
Cc1cc(NC(=S)N(CCN2CCOCC2)Cc2ccccc2F)ccc1Cl,25,32,19,44*,-1,16
CC[C@@H](C)[C@H](NC(=O)OCc1ccccc1)c1nnc([C@@H](NC(=O)OCc2ccccc2)[C@@H](C)CC)o1,18,2,22,13,0,x
Cc1nnc(NC(=O)CN2CCN(Cc3ccc(F)cc3Cl)CC2)s1,-8,-4,0,-10,-2,x
C=CC[C@H]1C=C[C@@H](C(C(=O)OC)C(=O)OC)CN1C(C)=O,x,x,2,x,-2,x
CCN(CC)CCNCC1C(=O)O[C@@H]2C[C@@]3(C)CCC[C@H](C)C3=C[C@H]12 (stereo partly specified),44,24,3,51*,0,37*
CN1C(=S)SC(C)(C)C1(C)NO (stereo unspecified),6,-1,6,71*,2,-8
COc1ccc(N=c2scc(-c3ccc(OC)cc3)n2CCO)cc1,41,9,12,41*,4,25
CCOc1ccc(OCC)c(S(=O)(=O)N2CCCCC2C)c1 (stereo unspecified),46,20,9,43*,-6,11
CC1(C)Cc2ccccc2-c2nc3n(c(=O)c21)CCS3,35,-4,-20,39,4,x
Cc1cc2ncn(/N=C/c3ccc(-c4ccccc4)o3)c2cc1C,-10,30,x,47*,-2,17
COC1=C(Nc2ccc(OC)cc2)C(=O)c2ccccc2C1=O,40,1,27,40*,6,19
FC(F)(F)c1cccc(Sc2nc(-c3ccccc3)nnc2C(F)(F)F)c1,22,15,4,40,-1,x
COc1ccc2c(CC(=O)NCCN3C(=O)S/C(=C\c4cccnc4)C3=O)coc2c1,30,7,-4,50*,0,16
Cc1ccc(S(=O)(=O)NCC(c2ccco2)S(=O)(=O)c2ccccc2)cc1 (stereo unspecified),27,5,x,44*,-1,33*
CCOc1ccc(OCCC(=O)OCC(=O)N2CCN(S(=O)(=O)c3ccc(C)cc3)CC2)cc1,23,26,-6,34,11,x
C=CCNC(=O)/C(C#N)=C/c1ccc2c(c1)OCCO2,30,4,-4,43*,2,26
Cc1ccc(S(=O)(=O)N2CCC(C(=O)Nc3ccc(S(=O)(=O)N4CCCC4)cc3)CC2)cc1C,3,14,-6,7,0,x
SMILES,tim23-1 inh,TIM10 inh,PfHsp90 yeast 2,tim10-1 inh,V-ATPase pH,tim10-1 conf
CC(C)=CCC/C(C)=C/CNC(=O)C[C@H]1C[C@H](C(=O)N(C(C)C)C(C)C)[C@@]2(C)c3[nH]c4cc(CCC(=O)N(C)C)ccc4c3CCN2C1=O,43,4,-14,25,4,x
O=C(c1ccc(-c2cccc(Cl)c2Cl)o1)N1CCOCC1,39,22,-8,44*,0,42*
COc1ccccc1-c1nnc2sc(C3CCCCC3)nn12,32,2,22,43*,0,22
CC(=O)c1ccc(OC(=O)Cc2cccc3ccccc23)cc1,43,31,-1,46*,-1,36*
CN(c1ccccc1)S(=O)(=O)c1ccc(NC(=O)c2ccccc2)cc1,43,-2,-8,4,-2,x
CN1CC[C@@H]2C(=O)N3CCc4ccc(-c5ccc6c(c5)OCO6)cc4[C@@H]3C[C@@H]21,x,x,-25,x,-3,x
O=C(N/N=C/C(Br)=C\c1ccccc1)c1ccc2nc[nH]c2c1,16,11,14,18,2,x
O=C(c1noc2c1CCc1ccccc1-2)N1CCOCC1,6,-13,2,4,2,x
CC(C(=O)Nc1ccc(F)c(F)c1F)N(C)Cc1cccs1 (stereo unspecified),-3,3,1,18,-3,x
CCOC(=O)c1ccc(S(=O)(=O)Nc2cc(C(C)(C)C)no2)cc1,24,10,x,41*,-1,15
CC(C)C(=O)N(c1cc2sc(=O)oc2c2ccccc12)S(=O)(=O)c1cccs1,23,21,-12,47*,2,16
OCCNc1ncnc2c1c(-c1ccccc1)c(-c1ccccc1)n2Cc1ccco1,35,26,-25,21,1,x
Cc1ccc(CN2CCC(=O)N2)cc1,-5,5,-1,-6,-3,x
CC1CCCN(C(=S)SCC(=O)c2cc(Br)cc(Br)c2O)C1 (stereo unspecified),42,38,x,50*,0,46*
COC(=O)c1cccc(Nc2cc(C)nc(-c3ccccc3O)n2)c1,35,38,-25,62*,-12,35*
NS(=O)(=O)c1cccc(NC(=O)c2ccc(S(=O)(=O)N3CCCCCC3)cc2)c1,0,-3,-22,-12,-3,x
O=S(=O)(N=C1C=CC(=NS(=O)(=O)c2ccccc2)c2ccccc21)c1ccccc1,x,x,x,x,0,x
Cn1c(N2CCN(C(=O)Nc3ccc(F)cc3)CC2)nc2ccccc21,-2,7,14,-11,0,x
CCOc1ccccc1NC(=S)NCCc1ccc(F)cc1,33,15,-19,20,0,x
C=COC(=O)CSc1snc(SCC(=O)OC)c1C#N,31,14,5,43*,0,7
O=[N+]([O-])c1ccccc1CNc1ccc(F)c(Cl)c1,37,22,-26,36,0,x
CCOc1ncccc1C(=O)OCC(=O)NC1CCCCCC1,19,-8,x,0,1,x
O=C1c2ccccc2S(=O)(=O)c2cc(C(=O)N3CCN(c4ccc(Cl)cn4)CC3)ccc21,47,20,6,44*,1,42*
C[C@@H]1CCCCO[C@H](CN(C)S(=O)(=O)c2cn(C)cn2)[C@@H](C)CN([C@H](C)CO)C(=O)c2cc(NC(=O)c3ccncc3)ccc2O1,x,x,x,x,1,x
